{
  "source": "the supplement of paper PMC7156485",
  "conditions_in_all_cases": "concentration: 10 µM; 24 h",
  "key": {"[1]": {"system": "HCC1569", "test": "cell number relative to DMSO (% of DMSO); higher = more cells (less growth inhibition / toxicity)", "method_in_brief": "(§1)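 Six fields per well were imaged at ×10 after the cells were fixed in 3.7% formaldehyde and stained with a rabbit anti-H1.0 antibody, an AlexaFluor 647 secondary and DAPI. The HCC1569 and TDF cells had been plated at 800 per well in 384-well plates (RPMI, 10% FBS) and treated in triplicate with compounds at 10 µM for 24 h at 37 °C. The values are the median of replicates of H1.0 nuclear intensity or cell number, as percent of the plate control. Smoothing for positional effects was applied to HCC1569 data.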"}, "[2]": {"system": "TDF", "test": "cell number relative to DMSO (% of DMSO); higher = more cells (less growth inhibition / toxicity)", "method_in_brief": "as §1"}, "[3]": {"system": "TDF", "test": "H1.0 immunofluorescence intensity relative to DMSO (% of DMSO); higher = stronger H1.0 induction, active = 120 or more", "method_in_brief": "as §1"}, "[4]": {"system": "HCC1569", "test": "H1.0 immunofluorescence intensity relative to DMSO (% of DMSO); higher = stronger H1.0 induction, active = 140 or more", "method_in_brief": "as §1"}},
  "note": "± gives the standard deviation of the averaged measurements.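 Wherever H1.0 immunofluorescence intensity relative to DMSO is given: TDF is a line of transformed human dermal fibroblasts of mesenchymal origin.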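 Wherever cell number relative to DMSO is given: TDF denotes transformed human dermal fibroblasts of mesenchymal origin.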",
  "data": [
    {"compound": "c1ccc2c(CC3=NCCN3)cccc2c1", "note": "[Naphazoline]", "values": [
      {"measurement": "cell number", "setting": "[1]", "value": 99.4},
      {"measurement": "cell number", "setting": "[2]", "value": 102},
      {"measurement": "H1.0 immunofluorescence intensity", "setting": "[3]", "value": "98 (inactive)"},
      {"measurement": "H1.0 immunofluorescence intensity", "setting": "[4]", "value": "113 (inactive)"}
    ]},
    {"compound": "CNC1C(OC2C(OC3C(O)C(O)C(N=C(N)N)C(O)C3N=C(N)N)OC(C)C2(O)C=O)OC(CO)C(O)C1O", "note": "(configuration not stated) [Streptomycin]", "values": [
      {"measurement": "cell number", "setting": "[1]", "value": 105},
      {"measurement": "cell number", "setting": "[2]", "value": 103},
      {"measurement": "H1.0 immunofluorescence intensity", "setting": "[3]", "value": "96.7 (inactive)"},
      {"measurement": "H1.0 immunofluorescence intensity", "setting": "[4]", "value": "89 (inactive)"}
    ]},
    {"compound": "CC(=O)NNC(=O)N1Cc2ccccc2Oc2ccc(Cl)cc21", "values": [
      {"measurement": "cell number", "setting": "[1]", "value": 101},
      {"measurement": "cell number", "setting": "[2]", "value": 114},
      {"measurement": "H1.0 immunofluorescence intensity", "setting": "[3]", "value": "91 (inactive)"},
      {"measurement": "H1.0 immunofluorescence intensity", "setting": "[4]", "value": "103 (inactive)"}
    ]},
    {"compound": "N#Cc1c(O)c2c(-c3ccc(-c4ccccc4O)cc3)csc2[nH]c1=O", "values": [
      {"measurement": "cell number", "setting": "[1]", "value": 102},
      {"measurement": "cell number", "setting": "[2]", "value": 92.5},
      {"measurement": "H1.0 immunofluorescence intensity", "setting": "[3]", "value": "98.8 (inactive)"},
      {"measurement": "H1.0 immunofluorescence intensity", "setting": "[4]", "value": "96.3 (inactive)"}
    ]},
    {"compound": "CCC1(C)CC(=O)NC1=O", "note": "(configuration not stated) [Ethosuximide]", "values": [
      {"measurement": "cell number", "setting": "[1]", "value": 102},
      {"measurement": "cell number", "setting": "[2]", "value": 98.8},
      {"measurement": "H1.0 immunofluorescence intensity", "setting": "[3]", "value": "94.1 (inactive)"},
      {"measurement": "H1.0 immunofluorescence intensity", "setting": "[4]", "value": "88 (inactive)"}
    ]},
    {"compound": "O=c1[nH]ccc2c(O)cccc12", "note": "[1,5-Isoquinolinediol]", "values": [
      {"measurement": "cell number", "setting": "[1]", "value": 100},
      {"measurement": "cell number", "setting": "[2]", "value": 97.2},
      {"measurement": "H1.0 immunofluorescence intensity", "setting": "[3]", "value": "87.9 (inactive)"},
      {"measurement": "H1.0 immunofluorescence intensity", "setting": "[4]", "value": "91.6 (inactive)"}
    ]},
    {"compound": "COc1cc2c(c(OC)c1OC)-c1c(cc3c(c1OC)OCO3)CC(C)C(C)(O)C2OC(=O)c1ccccc1", "note": "(configuration not stated) [Schisantherin A]", "values": [
      {"measurement": "cell number", "setting": "[1]", "value": 106},
      {"measurement": "cell number", "setting": "[2]", "value": 95},
      {"measurement": "H1.0 immunofluorescence intensity", "setting": "[3]", "value": "98.5 (inactive)"},
      {"measurement": "H1.0 immunofluorescence intensity", "setting": "[4]", "value": "97.7 (inactive)"}
    ]},
    {"compound": "COc1cccc2c1C1CN(CCCCn3c(=O)[nH]c4c(sc5ncc(-c6ccccc6)nc54)c3=O)CC1CO2.Cl", "note": "(configuration not stated) [Fiduxosin hydrochloride]", "values": [
      {"measurement": "cell number", "setting": "[1]", "value": 88.8},
      {"measurement": "cell number", "setting": "[2]", "value": 103},
      {"measurement": "H1.0 immunofluorescence intensity", "setting": "[3]", "value": "102 (inactive)"},
      {"measurement": "H1.0 immunofluorescence intensity", "setting": "[4]", "value": "116 (inactive)"}
    ]},
    {"compound": "CC1CNCCN1S(=O)(=O)c1cccc2cnccc12.Cl.Cl", "note": "(configuration not stated) [H-7 dihydrochloride]", "values": [
      {"measurement": "cell number", "setting": "[1]", "value": 96.8},
      {"measurement": "cell number", "setting": "[2]", "value": 100},
      {"measurement": "H1.0 immunofluorescence intensity", "setting": "[3]", "value": "107 (inactive)"},
      {"measurement": "H1.0 immunofluorescence intensity", "setting": "[4]", "value": "95 (inactive)"}
    ]},
    {"compound": "C=C1C(=O)OC2C1CCC(C)=CCCC1(C)OC21", "note": "(configuration not stated) [Parthenolide]", "values": [
      {"measurement": "cell number", "setting": "[1]", "value": "65.2 ± 7.3"},
      {"measurement": "cell number", "setting": "[2]", "value": "50.3 ± 3.6"},
      {"measurement": "H1.0 immunofluorescence intensity", "setting": "[3]", "value": "119 (inactive)"},
      {"measurement": "H1.0 immunofluorescence intensity", "setting": "[4]", "value": "149 (active)"}
    ]},
    {"compound": "O=C(O)Cc1ccc(O)c(O)c1", "note": "[3,4-Dihydroxyphenylacetic acid]", "values": [
      {"measurement": "cell number", "setting": "[1]", "value": 104},
      {"measurement": "cell number", "setting": "[2]", "value": 102},
      {"measurement": "H1.0 immunofluorescence intensity", "setting": "[3]", "value": "95.9 (inactive)"},
      {"measurement": "H1.0 immunofluorescence intensity", "setting": "[4]", "value": "96.6 (inactive)"}
    ]},
    {"compound": "Cc1nnc(SCC2=C(C(=O)[O-])N3C(=O)C(NC(=O)Cn4cnnn4)C3SC2)s1.[Na+]", "note": "(configuration not stated) [Cefazolin sodium]", "values": [
      {"measurement": "cell number", "setting": "[1]", "value": 101},
      {"measurement": "cell number", "setting": "[2]", "value": 116},
      {"measurement": "H1.0 immunofluorescence intensity", "setting": "[3]", "value": "87.2 (inactive)"},
      {"measurement": "H1.0 immunofluorescence intensity", "setting": "[4]", "value": "89.5 (inactive)"}
    ]},
    {"compound": "CC(C)(C#N)c1cc(Cn2cncn2)cc(C(C)(C)C#N)c1", "note": "[Anastrozole]", "values": [
      {"measurement": "cell number", "setting": "[1]", "value": 102},
      {"measurement": "cell number", "setting": "[2]", "value": 101},
      {"measurement": "H1.0 immunofluorescence intensity", "setting": "[3]", "value": "99.4 (inactive)"},
      {"measurement": "H1.0 immunofluorescence intensity", "setting": "[4]", "value": "102 (inactive)"}
    ]}
  ]
}
